Here are results for 90 molecules from PubChem BioAssay AID1878 (Sanford-Burnham Center for Chemical Genomics, 2009).

Hit rate of the full screen: of about 1,000 compounds, about 200 (20%) were called active. A selection follows. Measured potencies and affinities stand elsewhere. Unmarked numbers belong to inactive results. No stated cut-off is given here; in the data, active means inhibition above about 55%; inactive means the rest.

The assay deals with Dual specificity protein phosphatase 3 (Homo sapiens) (UniProt P51452). The assay is described as follows: VHR1 phosphatase inhibitors, biochemical (AID 1878). The note with it: recombinant VHR phosphatase, fluorogenic substrate; at 13.3 µM; hits give high values.
Sequence of Dual specificity protein phosphatase 3 (Homo sapiens) (P51452 whole entry, looked up): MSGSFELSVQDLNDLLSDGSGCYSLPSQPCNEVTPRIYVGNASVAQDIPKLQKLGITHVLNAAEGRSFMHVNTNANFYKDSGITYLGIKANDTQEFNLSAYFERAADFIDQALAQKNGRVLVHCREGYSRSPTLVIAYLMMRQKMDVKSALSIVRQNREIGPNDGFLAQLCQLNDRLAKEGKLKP
As to `CC(C)C[C@H](NC(=O)C1CC(=O)N(c2ccc3c(c2)OCO3)C1)C(=O)NC1CCCC1` (stereo not given in full), the inhibition – broadly, the drop in the measured response relative to a control, in per cent – is -5%.
Regarding `O=C(O)C1Nc2c(Cl)cc(Cl)cc2C2C=CCC12` (stereo not given), the inhibition is 89.8% (active).
For `Cc1ccc(S(=O)(=O)N(C)CC(=O)OCC(=O)NC(=O)NC(C)C)cc1` the value was -21.6%.
As to `COc1ccc(OC)c(NC(=O)CCN2CCN(c3ccccc3OC)CC2)c1`, the inhibition was 6.9%.
For `Cc1ccc2c(c1)c(CC(=O)Nc1ccc(C)c(F)c1)c(C(=O)O)n2C` the value was -6.8%.
On to `Cc1ccc(NC(=O)C(=O)NCc2ccc(/C=N/NC(=O)c3c(C)nc4ccccn34)o2)cc1`, for which the inhibition is 18.4%.
The value for `COc1ccc(CCNC(=O)CCNC(=O)N2CC(=O)Nc3ccccc32)cc1` was 13.9%; that for `CCC(N)Cc1c[nH]c2ccccc12` (stereo not given) was 14.4%; that for `CSCCNC(=O)c1ccc2nc(Cc3ccccc3F)oc2c1` was -8.6%.
`CC(C)CCNC(=O)CN(C(=O)CCC(=O)Nc1ccccn1)c1ccc2c(c1)OCCO2`: the inhibition is 5.2%.
The value for `COc1ccc(C(=O)C2CCCN(C(=O)c3cccc(N(C)C)c3)C2)cc1OC` (stereo not given) was 16.4%.
Turning to `COc1ccc(NC(=O)Cc2nnc(SCC(=O)NC3CCCC3)n2C)cc1`, the inhibition was -4.1%.
Take `O=C(COc1ccc2c(-c3ccccc3)cc(=O)oc2c1)Nc1ccc(CCO)cc1`: the inhibition is 84.8% (active).
With `COc1cccc(/C=N/Nc2ncnc3c2[nH]c2ccc(C)cc23)c1OC`, the inhibition is 97.6% (active).
For `CCC1CCCCN1CCCNC(=O)CN1C(=O)COc2ccc(S(=O)(=O)N3CCOCC3)cc21` (stereo not given), the inhibition is 1.2%.
For `CCC(C)Nc1nc2ccccc2n2c(C)nnc12` (stereo not given) the value was 26.9%; for `CSc1ncccc1C(=O)NC1CCN(Cc2ccccc2)CC1`, 2.3%.
For `O=C(N/N=C/c1ccncc1)c1cccc(S(=O)(=O)Nc2ccc(Cl)cc2)c1` the value was 98.9% (active).
The value for `COc1ccc(C(=O)OC2CC[C@@]3(C)C4CCC5[C@]6(O)CC(O)[C@@]7(O)C(CN8CC(C)CCC8[C@@]7(C)O)[C@]6(O)C[C@@]53O[C@]24O)cc1OC` (stereo not given in full) was -10.1%; that for `NS(=O)(=O)c1ccc(NC(=O)c2cccc(N3C(=O)c4ccccc4C3=O)c2)cc1` was 93.1% (active); that for `Cc1ccc(N2C(=O)c3ccccc3C2=O)nc1` was -3.1%.
For `O=C(C1CCN(S(=O)(=O)c2cccs2)CC1)N1CCc2ccccc2C1`, the inhibition was -7.4%.
As to `O=C(Nc1nnc(SCc2c(Cl)cccc2Cl)s1)c1ccc2ncsc2c1`, the inhibition was 66.9% (active).
In the case of `CC(C)OCCCNc1ncnc2c1nc1n2CCCC1`, the inhibition is -2.4%.
`O=C(CSc1nc2ccccc2[nH]1)NCCN1CCCCC1`: the inhibition was -5.4%.
With `CCOc1cc(C2Nc3ccccc3NC3=C2C(=O)CC(C)(C)C3)ccc1OC(C)=O` (stereo not given), the inhibition was -4.7%.
For the molecule `COc1cccc(C2c3[nH]c4ccccc4c3C[C@H]3C(=O)N(CCCOC(C)C)CC(=O)N23)c1` (stereo not given in full), the inhibition was 10.9%.
As to `CN(C)c1ccc(N2C(=NC(=O)C3CCCO3)SC3CS(=O)(=O)CC32)cc1` (stereo not given), the inhibition is 10.7%.
In the case of `O=C(Nc1ccc2nc3n(c(=O)c2c1)CCCC3)c1ccccc1F`, the inhibition is -11.4%.
For `CC1Cc2cc(-c3csc(N)n3)ccc2O1` (stereo not given) the value was 7.6%; for `c1ccc(NC2=NCCCS2)cc1`, -2.2%.
The value for `O=C(NC1CC2CCCC(C1)N2)c1ccccc1` (stereo not given) was -12.1%; that for `CCN(CC)CCCNC(=O)c1cn(C)c2ccc(S(=O)(=O)N(C)C3CCCCC3)cc2c1=O` was -8.9%.
Take `COc1cccc(CC(NC(C)=O)C(=O)NC2CCN(C(=O)c3ccc(Cl)cc3)CC2)c1` (stereo not given): the inhibition was 0.6%.
The value for `CCc1nn(CC(=O)NCc2ccccc2Cl)c(=O)c2cccn12` was 17.5%.
The value for `Fc1ccccc1/C=N/n1c(C2CCCCC2)n[nH]c1=S` was 7.2%.
The value for `COC(=O)c1ccccc1NC(=O)c1cc2ccccc2o1` was 12.8%; that for `CCOC(=O)c1c(C)n(CCOc2ccccc2)c2ccc(O)cc12` was 14.4%.
With `COc1ccc(/C=C2\SC(=S)N(CCC(=O)Nc3cccc(C(=O)O)c3)C2=O)cc1`, the inhibition is 86.4% (active).
For `CC(C)OC(=O)CCCNc1ccc([N+](=O)[O-])cc1[N+](=O)[O-]` the value was 5.9%.
The value for `CCOC(=O)c1ccc(NCCc2ccc(OC)c(OC)c2)c(N)c1` was 33%; that for `O=c1cc(-c2ccc([N+](=O)[O-])cc2)nc2cc(-c3ccc(Cl)cc3)[nH]n12` was 97.6% (active).
The value for `Cc1ccc(C)c(Nc2ccc3nonc3c2[N+](=O)[O-])c1` was -8.6%; that for `COc1ccccc1NC(=O)C1CCCN(S(=O)(=O)c2ccc3c(c2)CC(C)N3C(C)=O)C1` (stereo not given) was 17.3%.
`COc1cc(CN2CCC(n3nccc3NC(=O)C3CCOC3)CC2)ccc1F` (stereo not given): the inhibition is -5.3%.
The value for `COc1ccc(Cl)cc1-n1c(=S)sc2c(=O)n(-c3ccc(F)cc3)c(SCC(=O)O)nc21` was -3.3%; that for `O=C(O)C(Cc1ccccc1)N1C(=O)/C(=C/C=C/c2ccco2)SC1=S` (stereo not given) was 71.7% (active).
Take `Cc1ccccc1NC(=O)CN1C(=O)S/C(=C\c2ccc(-c3cc(C(=O)O)ccc3C)o2)C1=O`: the inhibition was 67.4% (active).
Turning to `O=C(Nc1cc(-c2nc3ncccc3o2)ccc1Cl)c1cccs1`, the inhibition is -1.1%.
On to `Cn1c(SCC(=O)Nc2ccc(N3CCOCC3)cc2)nnc1-c1ccco1`, for which the inhibition was 1%.
Consider `CN(C)c1ccc(N=Cc2cccn2C)cc1`, for which the inhibition was 0.6%.
For `COc1ccc(Br)cc1S(=O)(=O)N1CCCc2ccccc21` the value was -6.5%.
`CC(C)Cn1c(C23CC4CC(CC(C4)C2)C3)n[nH]c1=S`: the inhibition was 10%.
The value for `CN(C)c1ccc(NC(=O)Nc2ccc3c(c2)nnn3C)cc1` was 38.6%; that for `COc1cc(CNc2ccc(N3CCN(C(C)=O)CC3)cc2)ccc1OCc1ccc(F)cc1` was -8.4%.
For `Cc1cccc(NC(=O)COc2ccc(/C=C\c3[nH]c(=O)[nH]c(=O)c3[N+](=O)[O-])cc2)c1`, the inhibition is 98.7% (active).
The value for `O=C(Nc1ccccc1-c1nnn(CC(=O)N2CCOCC2)n1)c1ccc(F)cc1` was -1.6%; that for `CC(C)c1ccc(NS(=O)(=O)c2cccc3cccnc23)cc1` was -1%; that for `CC(C)(C)NC(=S)N1CCC(C(=O)c2ccc(F)cc2)CC1` was -7.6%.
The value for `Cc1ccccc1-n1c(SCC(=O)Nc2ccccc2Cl)nc2n[nH]c(C)c2c1=N` was -7.4%.
Consider `O=C(NN1C(=O)C2C(C1=O)C1C=CC2C12CC2)c1ccccc1` (stereo not given), for which the inhibition was 3.2%.
The value for `Cc1ccccc1N1C(=O)C2ON(c3ccccc3)C(c3ccncc3)C2C1=O` (stereo not given) was -3.4%; that for `CCCn1c2ccccc2c2cnn(CC(=O)NCCCN3CCCC(C)C3)c(=O)c21` (stereo not given) was -8.7%; that for `COc1ccccc1C(=O)NNC(=O)CCN1C(=O)/C(=C\c2ccccc2)SC1=S` was 38.1%.
For `CCN1CCN(CCCNC(=O)CNC(=O)c2nn(-c3ccc(OC)cc3OC)c(=O)c3ccccc23)CC1` the value was 38.3%.
The value for `COc1cc(N=Cc2c(CO)cnc(C)c2O)cc(OC)c1OC` was -8.3%; that for `Oc1ccc(-c2nc3ccccc3nc2-c2ccccc2)cc1` was -3.2%; that for `CCn1c(C)c(C)c2cc(C(=O)NCCCN3CCCCC3C)ccc21` (stereo not given) was -4.1%.
With `CN1CCC(N(C)S(=O)(=O)c2ccc(Cl)cc2)CC1`, the inhibition was -9.6%.
For `COc1ccc2c(C)nc(N/C(N)=N/S(=O)(=O)c3ccc(C)cc3)nc2c1`, the inhibition was 26.9%.
For `CN1CCN(Cc2nc3ccccc3n2C)CC1CCO` (stereo not given) the value was -0.8%.
For `Cc1c(C)c2ccc(O[C@@H]3O[C@H](CO)[C@H](O)[C@H](O)[C@H]3O)c(C)c2oc1=O` the value was -3.5%; for `CC1CCN(CCCNC(=O)C2CCN(S(=O)(=O)N3CCC4(CC3)OCCO4)CC2)CC1`, 1.6%; for `O=C(O)Cn1nc2c3c(cccc3c1=O)-c1ccccc1-2`, -3.4%.
The value for `CC(=O)c1cccc(OCc2cc(C(=O)N3CC4C[C@@H]5CC3C[C@H](C4)C5)no2)c1` was 21.3%.
For the molecule `O=C(Cn1c2ccccc2c(=O)c2ccccc21)N/N=C/c1cc([N+](=O)[O-])ccc1N1CCCCCC1`, the inhibition is 99.4% (active).
The value for `O=C(CSc1ccc2ccccc2n1)Nc1nsc(-c2ccc(Cl)cc2)n1` was 80% (active).
As to `CCC1CCCCN1CCCNC(=O)c1ccc(CS(=O)(=O)c2ccccc2C)o1` (stereo not given), the inhibition was -7.8%.
For `CCC1CCCCN1C(=O)c1ccc(OC2CCN(C(=O)CCOC)CC2)cc1` (stereo not given) the value was -6.7%.
For `O=C(c1cccc([N+](=O)[O-])c1)c1ccc2c(c1)C(=O)N(c1c[nH]c(=O)[nH]c1=O)C2=O` the value was -0.9%; for `O=C(CN1CCN(c2ccc(O)cc2)CC1)N1CCc2ccccc21`, -16.5%; for `O=S(=O)(NC(=NCc1ccccc1)c1ccccc1)c1ccccc1`, -7.7%.
On to `Cc1ccc(NC(=O)CNC(=O)N2CC(=O)Nc3ccccc32)cc1F`, for which the inhibition was 15.4%.
Turning to `O=[N+]([O-])c1ccc(-c2nnc(S)n2-c2ccccc2)cc1`, the inhibition is -5.8%.
For `O=C(Cn1c(=O)c2cccn2c2ccccc21)NCCCN1CCCCC1` the value was 2%; for `CC(C)/C=C/CN1CCCC(N2CCN(c3cccc(Cl)c3)CC2)C1` (stereo not given), -15%.
The value for `COC(=O)c1cc(S(=O)(=O)N2CCCCC2)c[nH]1` was 4.2%.
`Cn1cc(CN2CCCCC2C(=O)Nc2ccc(-n3cccn3)cc2)cn1` (stereo not given): the inhibition is 10.3%.
Regarding `O=[N+]([O-])c1ccc(N2N=C(c3ccccc3)CC2c2ccccc2O)cc1` (stereo not given), the inhibition is 6%.
The value for `CC(C)OCCCNC(=S)Nc1ccc(S(N)(=O)=O)cc1` was 54.9% (active).
